Source: PubChem BioAssay (National Center for Advancing Translational Sciences (NCATS))
Pf growth 96h – Primary qHTS for delayed death inhibitors of the malarial parasite plastid, 96 hour incubation; P. falciparum luciferase reporter growth, 96 h; Potency, µM (series often up to 28.7 µM), inactives show at the highest dose activity change, negative = inhibition, usual class: inhibitors; hit rate 6.9% among 320,000; AID 504834, 2011; further: potency means the concentration at half of the fitted maximal effect
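Compounds incubated with erythrocytes infected by luciferase-expressing P. falciparum (2% hematocrit, 0.05% parasitemia final) for 96 hours, 37 C in 5% CO2. Growth inhibition scored as decreased luciferase luminescence.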
HCV inh – qHTS Assay for Inhibitors of Hepatitis C Virus (HCV). Potency, µM (highest dose often 41.8 µM), without a hit: at the highest dose activity change, negative = inhibition, hits mostly inhibitors. Huh7.5.1 HCVcc-Cre infection, luciferase reporter, 44 h. hit rate 3.4% among 340,000; further: potency means the concentration at half of the fitted maximal effect
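Whole-lifecycle infectious HCVcc-Cre system; cells 1,000/well, compound then virus (~0.5 moi) added 4 h after plating, 44 h culture. Luciferase read 15 sec following 15 min substrate incubation, room temp.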
Pf growth 48h – Primary qHTS for delayed death inhibitors of the malarial parasite plastid, 48 hour incubation. P. falciparum luciferase growth in erythrocytes, 48 h. Potency, µM (doses to about 28.7 µM), without a hit: at the highest dose activity change, negative = inhibition, most hits filed as inhibitors. hit rate 5.9% among 310,000; further: potency means the concentration at half of the fitted maximal effect
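Luciferase-expressing P. falciparum in infected erythrocytes (2% hematocrit, 0.1% parasitemia final) in RPMI 1640/0.5% Albumax were exposed to compound for 48 hours at 37 C, 5% CO2; growth read as luminescence.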
HCMV antiviral – qHTS Assay for inhibitors of the human cytomegalovirus (HCMV). activity change, negative = inhibition, % at 57.5 µM. hit rate 4.5% among 410,000. HFF cells, HCMV-luciferase reporter, 72 h; hits give low values; in the data active means activity change below about -60%; inconclusive means no clear call, values can overlap the other calls; inactive means above about -39%
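After 16 h attachment at 37C, HFF cells received test compound and HCMV-luciferase (1 PFU/cell); reporter luminescence read 72 h later, data normalized against buffer-only and known inhibitor Salinomycin.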
An asterisk follows results filed as active; ? = inconclusive; nt = no result shown. Most compounds without a hit are left out; they make up all but 13% or so of the library. Unless noted, the call rests on the fitted dose curve; in most records, active means well fitted inhibition curve with a large enough effect; inconclusive means small, poorly fitted or top-dose-only effect, or another doubt; inactive means no such curve, though single readings can be large or run the other way. On the % scale 0 is the no-effect control and ±100 the full control effect.

SMILES	Pf growth 96h	HCV inh	Pf growth 48h	HCMV antiviral
Cc1ccc(S(=O)Cc2ccc(C(=O)NCc3ccc(OC(C)C)cc3)o2)cc1 (stereo not drawn)	nt	nt	nt	-18.8
COc1ccc(CNC(=O)C(=O)NCC(c2cccs2)S(=O)(=O)c2cccs2)cc1 (stereo not drawn)	nt	nt	nt	11.1
Cc1ccc(-c2csc3ncnc(N4CCN(Cc5ccccc5)CC4)c23)cc1	?	?	?	-8.6
CCC(C)C(NC(=O)C1CCC(=O)N1C(=O)OCc1ccccc1)C(=O)NC(Cc1ccccc1)C(N)=O (stereo not drawn)	37.4%	-11.7%	2.2%	4.5
COc1cc(C)c(Cc2cnc(N)nc2N)cc1OC	2.69µM*	nt	3.79µM*	nt
Cc1ccc(C(=O)N2CCCCC2)cc1NC1=C(Cl)C(=O)N(Cc2ccccc2)C1=O	5.22µM*	?	4.65µM*	-66.3*
COC(=O)C1=C(C)NC(=O)NC1c1cn(-c2ccccc2)nc1-c1ccc(OC)c(Br)c1 (stereo not drawn)	nt	nt	nt	12.3
CCn1c2ccccc2c2cc(N=C3SC(CC(=O)Nc4ccccc4OC)C(=O)N3C)ccc21 (stereo not drawn)	?	8.4%	?	47.4
CCc1noc(C)c1C(=O)Nc1nc(-c2ccc(NC(C)=O)cc2)cs1	?	10µM*	?	-33.8
Cn1c2c(c(O)c(-c3ccccc3)c1=O)C(=O)CC(C)(C)C2	?	3.4%	?	-14.3
O=[N+]([O-])c1cccc2cnccc12	nt	8.6%	nt	-31.6
CCc1ccccc1N(C(=O)c1snc(C(N)=O)c1N)C(C(=O)NCC1CCCO1)c1ccc(OC)c(OC)c1 (stereo not drawn)	44.0%	-19.8%	11.7µM*	-25.3
O=C(COC(=O)C12CC3CC(CC(C3)C1)C2)Nc1ccc2[nH]c(=O)[nH]c2c1	-4.5%	3.7%	?	nt
S=C(NCc1cccnc1)Nc1ccc(Oc2ccc(Cl)cc2)cc1	-27.4%	?	6.4%	-61.3*
CC(C)C(NS(=O)(=O)c1ccc2c(c1)oc(=O)n2C)C(=O)N1CCN(c2cccc(Cl)c2)CC1 (stereo not drawn)	nt	nt	nt	-11.9
COCCCNC(=O)c1cc2c(-c3cccc(OC)c3)nn(C)c2s1	?	-55.6%	14.3%	-9.9
COc1cccc(N2CCN(C(=O)c3[nH]c(C)c(C(C)=O)c3C)CC2)c1	42.2%	?	16.2%	62.4
COc1cccc(C2=CC(=O)C[C@H](c3ccc(F)cc3)C2)c1	?	14.4%	2.33µM*	?
CCn1cnc2scc(-c3ccccc3)c2c1=O	nt	?	-7.6%	1.9
COc1ccccc1N(C)S(=O)(=O)c1ccc(C(=O)NCC(C)C)cc1	nt	-23.5%	-14.0%	20.9
Cc1c(C(=O)N(C)C)sc2nc(-c3ccccn3)[nH]c(=O)c12	-19.8%	-11.6%	nt	47.2
COc1ccccc1C(=O)NCCC(=O)Nc1ccc(S(=O)(=O)N2C(C)CCCC2C)cc1 (stereo not drawn)	?	10µM*	14.7µM*	-10.8
COCC(C)n1c(SCC(=O)N2CC(=O)Nc3ccccc32)nc2ccccc2c1=O (stereo not drawn)	?	7.0%	13.1µM*	-15.9
CN(CCc1ccccc1)C1CCCN(S(=O)(=O)CC(F)(F)F)C1 (stereo not drawn)	10.4µM*	1.5%	-7.6%	-17.0
Cc1ccc(Cl)cc1NC(=O)Nc1cccc(OCc2cc(=O)n3ccccc3n2)c1	nt	nt	nt	-64.6*
SMILES	Pf growth 96h	HCV inh	Pf growth 48h	HCMV antiviral
N#Cc1c(-c2cccc(Br)c2)cc(-c2cccnc2)nc1N	?	-22.0%	13.1µM*	?
COc1ccc(CN(C)CC(=O)Nc2ccccc2-c2ccccc2)c(OC)c1	?	?	10.4µM*	-26.1
COc1ccc(NS(=O)(=O)c2ccc(OC)c(N(C)S(=O)(=O)c3ccc(Cl)cc3)c2)cc1	3.7µM*	?	11.7µM*	-90.1*
Cc1ccc(CN=C(N)Nc2nc(C)cc(C)n2)cc1	15.3%	15.8µM*	?	-79.6*
CCOc1ccccc1NC(=O)CN(c1cc(C)cc(C)c1)S(=O)(=O)c1c(C)noc1C	?	1.8%	nt	48.4
CCOc1ccc(-c2nc(CSCC(=O)NCc3ccco3)c(C)o2)cc1	13.1µM*	?	?	?
CC12CC(c3ccccc3O1)N(C(=O)c1ccco1)C(=S)N2c1ccc(F)cc1 (stereo not drawn)	nt	2.82µM*	?	58.7
CCOc1cccc2sc(N(CCN(CC)CC)C(=O)c3ccco3)nc12	nt	nt	nt	-0.3
Cc1nn(Cc2ccccc2)c(C)c1NC(=O)CSc1nc2sc3c(c2c(=O)n1C)CCC3	nt	22.4µM*	nt	nt
CCN(CC)C(=O)c1c(-c2ccccc2)c(-c2ccccc2)nn(C)c1=O	nt	nt	nt	-34.8
Nc1nn(S(=O)(=O)c2cccc3nsnc23)cc1-c1ccc(Br)cc1	nt	10µM*	?	-9.4
O=C(O)c1cc(S(=O)(=O)N2CCCCCC2)ccc1Cl	-5.0%	11.6%	nt	2.6
O=C(NCCc1ccccc1)C1CCCN(S(=O)(=O)c2cccnc2)C1 (stereo not drawn)	11.4%	3.2%	-4.0%	-4.7
COc1ccc(Nc2cc(C(=O)N3CCc4ccccc4C3)c3ccccc3n2)c(OC)c1	19.6%	10µM*	13.1µM*	-23.0
Cc1ccccc1C(=O)NC(=S)Nc1ccccc1C(=O)O	10.4µM*	27.4%	22.9%	46.1
CCCNc1nc2c(c(=O)n(C)c(=O)n2C)n1Cc1ccc(F)cc1	-6.6%	11.2µM*	0.8%	-36.9
COc1ccc(NC(=O)CCCn2c(=O)[nH]c3ccccc3c2=O)cc1	-1.4%	-8.1%	2.33µM*	-5.5
CC1Cc2ccccc2N1S(=O)(=O)c1cccc(C(=O)N2Cc3ccccc3CC2C(N)=O)c1 (stereo not drawn)	13.1µM*	-2.1%	?	-1.5
Cc1oc(-c2cccs2)nc1CSCC(=O)NC1CC1	-11.2%	18.8%	9.5%	-2.1
O=C(CN1C(=O)CCc2cc(S(=O)(=O)N3CCCCC3)ccc21)NCc1ccc(Cl)cc1	nt	nt	nt	2.6
COc1ccc(C(=O)N(CN2CCCC2=O)c2ccccc2OC)cc1OC	0.0041µM*	19.2%	2.5%	18.3
CCOc1ccccc1N(CC(=O)NCCSc1ccccc1)S(=O)(=O)c1ccccc1	nt	nt	nt	-11.8
NC(=S)Nc1cc2ccccc2c2ccccc12	?	?	45.8%	-72.3*
C[C@@H]1CN([C@@H](C)CO)C(=O)CCCn2cc(nn2)CO[C@H]1CN(C)C(=O)Nc1ccccc1	nt	nt	nt	8.0
COc1cccc(C2CC(c3ccccc3Cl)n3nc(N)nc3N2)c1 (stereo not drawn)	-15.8%	17.4%	-9.2%	2.4
Cc1ccc(-n2ncc(C(=O)NCCN3CCCC3)c2C2CCN(C(=O)OC(C)(C)C)CC2)cc1C	nt	nt	nt	0.0
Cc1ccc(C(c2c(C)nn(-c3ccccc3)c2N)c2c(C)nn(-c3ccccc3)c2N)cc1	13.1µM*	0.8%	10.4µM*	8.4
CCS(=O)(=O)c1ncc(Cl)c(C(=O)N2CCN(c3ccc(OC)cc3)CC2)n1	nt	nt	nt	-98.6*
